From PubChem BioAssay
HT1080 IDH1KD tx: qHTS for induction of synthetic lethality in tumor cells producing 2HG: qHTS for the HT-1080-IDH1KD cell line; Potency, µM (top dose mostly 46.1 µM), for the others: at the highest dose activity, negative = toxicity, hits mostly cytotoxic; actives 2% (n = 360,000); AID 686971, 2013; HT-1080 IDH1 knockdown viability, ATP luminescence, 48 h;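 further: 0% = DMSO wells and -100% = cell-free medium wells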
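In this qHTS, HT-1080 cells depleted of IDH1 are exposed for 48 h at 37 °C to compound titrations. Toxicity is scored from CellTiter-Glo luminescence, with DMSO as full viability and medium alone as none.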
KB-3-1 cytotox: qHTS assay for MDR1-selective chemotherapeutics: Primary screen using the parental adenocarcinoma cell KB-3-1. AID 1347075, 2019. actives 1.4% (n = 400,000). KB-3-1 viability, CellTiter-Glo ATP luminescence, 72 h. Potency, µM (highest dose often 46.1 µM), most hits filed as cytotoxic; further: nearly all actives have a fitted effect of over 60% in size
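Cytotoxicity measured as CellTiter-Glo luminescence after 72 h at 37 C. Compound titrations were pinned onto drug-naive KB-3-1 parental adenocarcinoma cells grown in DMEM with 10% FBS, and normalized data fitted to concentration-response curves.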
KB-V1 cytotox: qHTS assay for MDR1-selective chemotherapeutics: Primary screen using the drug-selected MDR subline cells KB-V1; KB-V1 MDR cells viability, CellTiter-Glo, 72 h; Potency, µM (top dose mostly 46.1 µM), actives largely listed as cytotoxic; actives 3.4% (n = 400,000); AID 1347076, 2019; further: nearly all actives have a fitted effect of over 60% in size
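Cytotoxicity toward P-gp-expressing KB-V1 cells was determined as loss of CellTiter-Glo luminescence after 72 h at 37 degrees C. Compounds were tested in quantitative HTS format across a concentration range, with curves fitted to normalized data.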
DT40 TDP1 no CPT: qHTS for Inhibitors of human tyrosyl-DNA phosphodiesterase 1 (TDP1): qHTS in cells in absence of CPT; actives 15% (n = 420,000); Potency, µM (doses to about 46.2 µM), for the others: at the top dose activity change, negative = growth inhibition, hits mostly inhibitors; AID 686978, 2013; DT40 Tdp1-/- hTDP1 cells, no CPT, ATP luminescence, 48 h; further: nearly all actives have a fitted effect of over 55% in size
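Camptothecin absent (DMSO only). Human TDP1-complemented DT40 knockout cells, 400 cells/well, 37 °C for minimum 48 hr; ATP measured via CellTiter-Glo, 30 min dark incubation, luminescence.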
TDP1 cell CPT: qHTS for Inhibitors of human tyrosyl-DNA phosphodiesterase 1 (TDP1): qHTS in cells in presence of CPT. actives 12% (n = 420,000). chicken DT40 Tdp1-/-;hTDP1 cells + 20 nM CPT, ATP luminescence, 48 h. Potency, µM (highest dose often 46.2 µM), inactives show top-dose activity change, negative = growth inhibition, usual class: inhibitors; further: nearly all actives have a fitted effect of over 55% in size
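Cell growth measured by CellTiter-Glo luminescence after a minimum 48 h, 37 C compound exposure with 20 nM CPT in Tdp1-knockout DT40 cells stably expressing hTDP1, seeded 400/well; qHTS titration format.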
HT1080-NT tox: qHTS for induction of synthetic lethality in tumor cells producing 2HG: qHTS for the HT-1080-NT fibrosarcoma cell line; HT-1080-NT fibrosarcoma viability, CellTiter-Glo ATP luminescence, 48 h; Potency, µM (highest dose often 46.1 µM), without a hit: at the top dose activity, negative = less viability, most hits filed as cytotoxic; actives 1.6% (n = 360,000);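 further: NT is the 2HG producing partner of a matched IDH1 knockdown line; 0% = DMSO-treated cells and -100% = media-only wells without cells; nearly all actives have a fitted effect of over 55% in size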
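Luminescent CellTiter-Glo readout after 48 hours of compound exposure at 37 degrees C defined viability of HT-1080-NT cells. Activity was normalized to DMSO wells and cell-free media wells; concentration-response curves were fitted and assigned curve classes.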
* marks the source's active call; other numbers are inactive results; i = inactive; ? = inconclusive; nt = not tested or not shown; ! = not confirmed by another sample; [ ] = dose if it differs, or a comment. In the library only some 19% were active in any assay of this set; here they are far more common. The call rests on the fitted dose curve; in most records, active means well fitted curve in the direction sought with a large enough effect; inconclusive means small, poorly fitted or top-dose-only effect, or another doubt; inactive means no such curve, though single readings can be large; an effect the other way counts as inactive or inconclusive. Unless noted, on the % scale 0 is the no-effect control and ±100 the full control effect; potency means the concentration at half of the fitted maximal effect.

SMILES	HT1080 IDH1KD tx	KB-3-1 cytotox	KB-V1 cytotox	DT40 TDP1 no CPT	TDP1 cell CPT	HT1080-NT tox
CCOc1ccc(/C=C/c2nc3ccccc3n2S(=O)(=O)c2cccc(Cl)c2)cc1	nt	nt	nt	6.51µM*	7.31µM*	nt
CCCCn1c(NC(=O)c2ccco2)c(S(=O)(=O)c2ccc(C)cc2)c2nc3ccccc3nc21	-18.4%	i	?	?	?	?
CCCN1CCN(CCNC(=O)Nc2cc(OC)cc(OC)c2)CC1	nt	i	?	2.6%	-17.4%	nt
COc1c2c(c(C(=O)/C=C/C(C)=C/c3ccccc3)c3c1OCO3)CCN(C)C2	nt	nt	nt	-17.5%[9.04 µM]	-8.7%[9.04 µM]	nt
COc1ccccc1N1CCN(C(=O)c2c(-c3c(F)cccc3Cl)noc2C)CC1	?	?	?	13µM*	23.1µM*	?
C=CCn1c(-c2oc3nc(-c4ccccc4)cc(-c4ccccc4)c3c2N)n[nH]c1=S	5.1%	i	9.2µM*	?	?	2.9%
Cc1cccc2nc(Cn3c(=O)n(-c4ccc(Cl)cc4)c(=O)c4c5c(sc43)CCC5)cc(=O)n12	nt	i	?	0.2%	-14.9%	nt
O=C(NCc1ccc(F)cc1Cl)c1cc(=O)[nH]c2ccc(S(=O)(=O)N3CCCCC3)cc12	nt	nt	nt	-22.6%	-16.6%	nt
CCOC(=O)C1C(C(=O)OCC)C1(c1ccccc1)c1ccccc1 (stereo unspecified)	3.4%	i	10.3µM*	?	?	10.0%
COCCNc1nc2cc(-c3ccccc3OC)sc2c(=O)n1C	-16.5%	i	?	13µM*	18.4µM*	1.3%
CCOc1ccc(NC(=O)CCc2c(C)nc3c(-c4ccccc4)c(C)nn3c2C)cc1	nt	i	i	?	-17.3%	nt
C[C@@H]1CCCCO[C@H](CN(C)Cc2ccc(Cl)c(Cl)c2)[C@H](C)CN([C@@H](C)CO)C(=O)c2cc(NC(=O)Nc3ccc(F)cc3)ccc2O1	?	?	i	5.8µM*	9.2µM*	-28.5%
C#CC[N+](C)(C)CCCCCCCCC	?	5.8µM*	i	2.31µM*	2.31µM*	?
CNC(=S)N(Cc1ccc(OC)cc1)Cc1cc2cc(C)ccc2[nH]c1=O	0.0%	i	i	-2.6%	6.1%	5.1%
O=C(O)[C@H](O)[C@@H](O)[C@H](O[C@@H]1O[C@H](CO)[C@H](O)[C@H](O)[C@H]1O)[C@H](O)CO	nt	nt	nt	2.8%[21.1 µM]	-0.7%[21.1 µM]	nt
CCn1c(=O)c2cc(C(=O)Nc3ccccc3OC)sc2c2ccccc21	1.6%	i	?	20.6µM*	14.6µM*	11.9%
COc1ccc(-n2c(C)c(C(C)=O)c3cc(OC(C)=O)ccc32)cc1	3.4%	i	?	7.31µM*	5.17µM*	3.4%
COc1cccc(-c2nc(S(=O)(=O)c3ccccc3)c(N3CCC(C)CC3)o2)c1	nt	i	?	8.2µM*	?	nt
CC12CCC(=O)C=C1CCC1C2CCC2(C)C(c3csc(N)n3)CCC12 (stereo unspecified)	?	?	20.6µM*	5.8µM*	5.8µM*	?
O=C(NCc1ccccc1)c1ccc2c(c1)CCN2S(=O)(=O)c1ccc(Cl)cc1	nt	i	i	?	?	nt
Cc1cccc(N2CCN(C(=O)c3cc4ccccc4oc3=O)CC2)c1C	1.8%	i	?	-15.8%	-5.3%	-1.6%
C[C@H](CO)N1C[C@H](C)[C@@H](CN(C)Cc2ccc(Cl)c(Cl)c2)OCCCC[C@H](C)Oc2ccc(NC(=O)CCC(F)(F)F)cc2C1=O	?	?	i	14.6µM*	23.1µM*	-28.1%
C[C@H](NC(N)=O)C(=O)Nc1ccc(N2CCOCC2)c(S(=O)(=O)Nc2ccc(Cl)cc2)c1	6.1%	i	i	?	20.6µM*	5.7%
Cc1ccc(-c2[nH]c(-c3ccccc3)nc2SCC(=O)NCC2CCCO2)cc1 (stereo unspecified)	0.0%	i	i	23.1µM*	14.6µM*	-6.8%
Cc1ccc(Nc2cc(C)nn2-c2nc(C)cc(=O)[nH]2)cc1	?	1.41µM*	?	0.562µM*	0.794µM*	?
SMILES	HT1080 IDH1KD tx	KB-3-1 cytotox	KB-V1 cytotox	DT40 TDP1 no CPT	TDP1 cell CPT	HT1080-NT tox
COc1ccc(NC(=O)C(=O)N/N=C/c2cccnc2)cc1	14.0%	i	?	-25.0%	8.4%	8.0%
CCCNC(=O)c1ccc(COc2ccc(CCC)cc2OC)o1	-13.4%	i	i	14.6µM*	?	-8.9%
CCN(CC)S(=O)(=O)c1ccc(N2CCc3cc(OC)c(OC)cc3C2)nc1	-13.6%	i	i	?	18.4µM*	-11.7%
N[C@@H](C(=O)O)c1ccc(O)c(C(=O)O)c1	nt	nt	nt	-10.8%	14.1%	nt
CCOC(=O)C1C(=O)CC(C)(O)C(C(=O)OCC)C1c1ccccc1 (stereo unspecified)	17.4%	i	i	-2.7%	-17.9%	16.0%
CCCCOc1cccc(C(=O)N(Cc2ccc(Cl)cc2)C2CCS(=O)(=O)C2)c1 (stereo unspecified)	nt	i	?	?	14.6µM*	nt
CCCCNc1nc2ccccc2[nH]1	-0.3%	i	i	?	?	1.8%
COc1ccc(Cl)cc1-c1cc(C(=O)N[C@H](C)c2ccccc2)[nH]n1	12.1%	i	i	3.66µM*	2.59µM*	?
COc1ccc(NC(=O)c2cccc(N3C(=O)C4C5C=CC(C6CC56)C4C3=O)c2)cc1 (stereo unspecified)	-0.3%	i	?	20.6µM*	?	-14.3%
CCOc1ccc(/C=C/C(=O)N(C)CC(=O)Nc2cccc(F)c2)cc1OCC	-29.5%	i	i	-4.9%	10.2%	?
COc1ccc(-n2cc(-c3ccc4c(c3)OCO4)n(CC(=O)Nc3cccc(C)c3)c2=O)cc1	nt	i	i	?	23.1µM*	nt
CC1S/C(=N/N=C2CCCCC2)NC1=O (stereo unspecified)	13.2%	i	i	10.3µM*	2.91µM*	9.3%
CCCNC(=O)C(Cc1ccccc1C)NC(=O)c1ccc(C(F)(F)F)cc1 (stereo unspecified)	11.1%	i	i	-17.7%	0.5%	12.2%
O=C(c1ccco1)N1CCN(c2ccc(Cl)cc2)CC1	-6.2%	i	i	-23.0%	-20.7%	-0.9%
Fc1ccc2[nH]c3c(Cl)ncnc3c2c1	-11.4%	i	i	-19.1%	-2.6%	-14.4%
CCCCCCCCCCCCCCCC[n+]1cccc(C(=O)N(CC)CC)c1	20.6µM*!	13µM*!	i	2.59µM*	2.91µM*	?
